Assay outcomes: PubChem, National Center for Advancing Translational Sciences (NCATS)
VACV mCherry inh = inhibitors of vaccinia virus infection (mCherry reporter signal) | Vaccinia virus mCherry reporter infection, fluorescence | Potency, µM (highest dose often 36.5 µM), without a hit: at the top dose activity change, negative = inhibition, most hits filed as inhibitors | actives 0.63% (n = 310,000) | AID 720579; calls by dose curve; tested in A549 cells; further: nearly all actives have a fitted effect of over 35% in size
VACV Venus inh = vaccinia inhibition (Venus reporter). Vaccinia virus Venus reporter expression, fluorescence. Potency, µM (top dose mostly 36.5 µM), inactives show at the highest dose activity change, negative = inhibition, actives largely listed as inhibitors. actives 0.46% (n = 330,000). AID 720580; calls by dose curve; tested in A549 cells; further: nearly all actives have a fitted effect of over 30% in size
Marburg entry inh = inhibitors of Marburg virus binding or cell entry; actives 1.8% (n = 300,000); Potency, µM (highest dose often 37.8 µM), inactives show at the highest dose activity change, negative = inhibition, actives largely listed as inhibitors; Marburg virus pseudotyped entry inhibition, cell reporter; calls by dose curve; tested in HEK293 cells
Sm TGR inh = S. mansoni TGR enzyme inhibition | purified TGR, DTNB reduction, TNB absorbance 405 nm | Potency, µM (highest dose often 114 µM), for inactives: top-dose activity change, negative = inhibition, most hits filed as inhibitors | actives 3% (n = 360,000); active means well fitted inhibition curve with a large enough effect; inconclusive means small, poorly fitted or top-dose-only effect; inactive means no such curve, though single readings can be large or run the other way; further: nearly all actives have a fitted effect of over 60% in size
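TGR 20 nM + NADPH 100 uM (dispensed conc.), cpd preinc 15 min RT; start with NADPH (500 uM addition) then DTNB (15 mM addition). Kinetic TNB absorbance, 405 nm filter. Four-parameter Hill fit across titration.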
FMDV inh = blocks foot and mouth disease virus. FMDV antiviral cell-based qHTS. Potency, µM (series often up to 57.9 µM), without a hit: at the top dose activity change, negative = inhibition, usual class: inhibitors. actives 1.2% (n = 410,000). AID 1159524; calls by dose curve; tested in HEK293T cells; further: read-out not given here; nearly all actives have a fitted effect of over 45% in size
Lassa entry inh = blocks Lassa virus binding to or entry into cells | Lassa virus pseudotype entry inhibition, cell reporter | Potency, µM (doses to about 37.9 µM), inactives show top-dose activity change, negative = inhibition, actives largely listed as inhibitors | actives 1.2% (n = 300,000) | AID 540256; calls by dose curve; tested in HEK293 cells; further: nearly all actives have a fitted effect of over 50% in size
Starred values were filed as active, the others as inactive; i = inactive; ? = inconclusive; . = no result given; [ ] = another dose, or the depositor's remark. Compounds with a hit are over-represented: about 5.4% of the library has one in this group of screens. On the % scale 0 is the no-effect control and ±100 the full control effect; potency means the concentration at half of the fitted maximal effect.

SMILES	VACV mCherry inh	VACV Venus inh	Marburg entry inh	Sm TGR inh	FMDV inh	Lassa entry inh
O=c1c2c3nc4ccccc4nc3n(/N=C/c3ccccn3)c2ncn1-c1ccccc1	-31.3%	-22.7%	5.62µM*	-14.2%	?	?
CCc1nn(CC(=O)NCCc2ccc(Cl)cc2)c(=O)c2cccn12	.	.	.	-0.2%	-3.2%	.
CCC(C)NC(=O)CSc1ccc(S(=O)(=O)N(C)C2CCCCC2)cn1 (configuration not stated)	-21.0%	-13.0%	?	.	-28.9%	3.98µM*
COc1ccc(-c2ccc(SCC(=O)NCc3ccco3)nn2)cc1	-18.2%	-7.9%	-14.5%	-20.7%	0.0%	?
c1ccc(-c2nnc(NC3=NCCC3)o2)cc1	-9.5%	-8.5%	?	.	-35.0%	7.08µM*
C=CCN(CC=C)CC(O)Cn1c2ccccc2c2ccccc21 (configuration not stated)	?	?	8.2µM*	14.3%	.	?
CCCCCC(=O)Cc1cc(O)cc2c1C(=O)Oc1cc(O)c(C(=O)O)c(CCCCC)c1O2	-3.7%	-8.2%	.	35.5µM*	-11.2%	.
C=CCC[C@@H](Cc1ccc(F)cc1)C(=O)OC[C@@H](NC(=O)[C@@H](CC=C)CC(=O)N[C@@H](CO)Cc1ccccc1)C(C)(C)C	i	?	.	.	?	.
Cc1ccccc1Nc1nc(N)nc(COC(=O)c2cccn2C)n1	-8.9%	-0.9%	-4.9%	0.0%[11.4 µM]	52.5%	?
O=C(C(Cc1ccccc1)n1cccc1)N1CCc2ccccc21 (configuration not stated)	i	-2.5%	.	35.5µM*	0.0%	.
Cc1nc(Nc2nc(CSc3nc4ccccc4[nH]3)cc(=O)[nH]2)nc2ccccc12	10µM*	10µM*	12.6µM*	-3.5%	?	?
Cc1cccc[n+]1C1C(c2ccccc2)C(C#N)=C(C(=C=[N-])C#N)NC1(O)C1CC1 (configuration not stated)	-2.1%	23.3%	-13.7%	5.62µM*	-3.7%	-4.5%
CCOc1ccc(CCNC(=O)c2cn(CC)c3ccc(S(=O)(=O)N4CCCCCC4)cc3c2=O)cc1OCC	?	?	-17.1%[46.1 µM]	-6.1%	-5.4%	-12.0%[46.1 µM]
COc1cccc(/C=N/NC(=O)c2c(C)nc3ccc(Cl)cn23)c1O	3.16µM*	?	1µM*	-21.5%	11.2%	?
CC(=O)c1ccc(N2CCC(c3cc(-c4ccc(Cl)cc4Cl)n[nH]3)CC2)c([N+](=O)[O-])c1	.	.	?	7.7%	20µM*	?
COc1ccc(C(=O)NC2CCN(CC(=O)Nc3c(C)cccc3C)CC2)cc1OC	-0.2%	-12.6%	1.4%	100µM*	-8.0%	3.6%
CCOC(=O)c1c(O)c(O)c(C(=O)OCC)n1-c1ccccc1	0.0%	-17.0%	-13.1%	39.8µM*	-5.8%	0.4%
COc1ccc(-c2nc(CN3CCN(C(=O)c4ccco4)CC3)c(C)o2)c(F)c1	-5.3%	-17.9%	1.0%	50.1µM*	-18.6%	3.8%
Cc1oc(-c2ccccc2NC(=O)c2ccccn2)nc1CNC(=O)c1cccc(C#CC(C)(C)O)c1	-7.8%	-10.2%	.	.	27.6%	.
COc1ccc(NC(=O)CCS(=O)(=O)c2nc(-c3cccs3)cc(C(F)(F)F)n2)cc1OC	-8.2%[7.34 µM]	-10.8%[7.34 µM]	?	39.8µM*	22.4µM*	?
CN(Cc1cn(C)nc1-c1ccc(Oc2ccccc2)cc1)Cc1cnc2ccccn12	.	.	.	-22.7%	11.2µM*	.
COc1ccc(N=C2S/C(=C\c3ccc(Cl)c([N+](=O)[O-])c3)C(=O)N2CCN(C)C)cc1	-22.9%	?	.	-0.2%	28.2µM*	.
COc1ccc2c(c1O)-c1cc(O)cc3c1[C@@H](C2)N(C)CC3	-8.9%	-11.4%	.	.	-14.5%	.
COc1cccc(-c2csc(NC(=O)Nc3ccccc3)n2)c1	.	.	.	8.7%	25.1µM*	.
CCOC(=O)c1cnn(-c2ccc(C(=O)Nc3ccc(OC(F)(F)F)cc3)cc2)c1N	-16.4%	-4.9%	.	7.5%	-11.6%	10.8%[46.1 µM]
SMILES	VACV mCherry inh	VACV Venus inh	Marburg entry inh	Sm TGR inh	FMDV inh	Lassa entry inh
CC1C(=O)Nc2ccc(S(=O)(=O)N3CCCCC3)cc2NC1=O (configuration not stated)	-7.8%	-11.1%	-27.1%[46.1 µM]	-5.6%	-2.7%	4.2%[46.1 µM]
O=C(N/N=C/c1cccc([N+](=O)[O-])c1)C1CC1c1ccccc1 (configuration not stated)	?	-16.5%	?	0.8%	-0.7%	2.24µM*
CCOc1ccccc1NC(=O)Cn1nnc2sc3c(c2c1=O)CCC(C(C)(C)C)C3 (configuration not stated)	-10.2%	-17.1%	?	4.6%	-5.0%	24.5%[46.1 µM]
Cc1c(Cl)cnc(NC(=O)COC(=O)C(NC(=O)c2ccco2)C(C)C)c1Cl (configuration not stated)	.	.	1.5%	35.5µM*	?	-2.0%
CCCN1C(=O)C(O)(c2c(C)[nH]c3ccccc23)c2ccccc21 (configuration not stated)	.	.	.	44.7µM*	-25.7%	.
Cc1cccc(NC(=O)CSc2nc3c([nH]c4ccccc43)c(=O)n2C)c1	?	?	.	-3.1%	16.6%	?
CCCCOC(=O)c1ccc(NC(=O)c2cc(-c3cccs3)on2)cc1	i	-13.8%	-1.5%[46.1 µM]	-1.2%	16.9%	-0.5%[46.1 µM]
COc1ccc(C(=O)CSc2nnc(-c3ccco3)c(-c3ccco3)n2)cc1	.	.	-4.6%	.	-1.9%	-25.1%
N#C/C(=C/c1ccc(Br)o1)C(N)=O	.	?	-6.6%[46.1 µM]	-22.7%	-18.0%	-4.0%
O=C(N/N=C/c1c(O)n(-c2cccc3ccccc23)c(=O)[nH]c1=O)c1ccncc1	-0.4%[7.34 µM]	-2.7%[7.34 µM]	11.6%[46.1 µM]	14.1µM*	-2.9%	?
COc1ccc(C(=O)NC2CCN(CC(=O)Nc3cccc(OC)c3)CC2)cc1	.	.	.	-13.9%	-10.8%	.
COCCCNC(=O)C1CCN(C(=O)c2cc3sccc3n2Cc2ccc(Cl)cc2)CC1	-9.9%	-17.9%	?	1.2%	?	.
COc1ccc(OC)c(-c2csc(NC(=O)CSc3ccc(Br)cc3)n2)c1	-12.5%	-21.2%	-37.6%	-7.2%	0.0%	7.94µM*
COc1ccc(OC)c(CNC(=O)Nc2cn(CC(C)C)c(=O)c3ccccc23)c1	4.0%	5.2%	.	5.6%	-7.6%	-5.9%[46.1 µM]
CCOC(=O)c1ccc(-n2c(CN3CCC(O)CC3)nc3ccc([N+](=O)[O-])cc3c2=O)cc1	.	.	.	12.6µM*	1.7%	.
C=C(C)COc1ccc(-c2n[nH]c(C)c2-c2ccc(Br)cc2)c(O)c1	?	?	?	7.6%	.	0.366µM*
CCc1ccc([C@H]2C(C(=O)O)=C[C@@H](CC3CCCC3)N2S(=O)(=O)c2ccc(C)cc2)cc1	-13.6%	-19.3%	.	.	10.1%	.
O=C(NCCc1ccccc1)c1ccc2c(c1)N(Cc1ccc(Cl)cc1)C(=O)c1ccccc1S2(=O)=O	-15.0%	-14.4%	?	2.0%	35.2%	-23.4%[46.1 µM]
O=C(COC(=O)CNC(=O)c1ccc(Cl)cc1Cl)NCc1ccco1	-13.9%	0.8%	2.82µM*	0.8%	7.4%	?
Cc1ccc(Nc2ncnc3onc(C)c23)cc1Cl	-15.6%	-15.8%	.	0.9%	-17.2%	?
